From PubChem BioAssay (EPA / NIEHS) come the findings set out here.

Records with an inconclusive call do not appear. The source made the active and inactive calls. Rule for the calls: active = hit-call score of the fitted dose curve at least 0.9, where 1 is the maximum; inconclusive = response in the unintended direction; inactive = score below 0.9.

The AC50 is the concentration at which the activity in the assay is half-maximal.

The target in the assay is human Matrix Metalloproteinase-9 (MMP9), MMP9 (gene 4318) (UniProt P14780). Kind of assay: NVS_ENZ_hMMP9: NovaScreen (NVS) Enzymatic Assay for human Matrix Metalloproteinase-9 (MMP9) (AID 2283190).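 Note: cell-free recombinant MMP9 protease activity read by fluorescent substrate signal; active means inhibition seen as loss of fluorescence signal versus DMSO.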 In a few lines: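 Screening concentration 25 uM, duplicate wells, then dose series for confirmation. Cell-free enzymatic reaction measured by fluorescence intensity 1 h post-dosing; decreased signal versus DMSO taken as activity.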
Chain of human Matrix Metalloproteinase-9 (MMP9), MMP9 (gene 4318) (P14780 whole entry, looked up): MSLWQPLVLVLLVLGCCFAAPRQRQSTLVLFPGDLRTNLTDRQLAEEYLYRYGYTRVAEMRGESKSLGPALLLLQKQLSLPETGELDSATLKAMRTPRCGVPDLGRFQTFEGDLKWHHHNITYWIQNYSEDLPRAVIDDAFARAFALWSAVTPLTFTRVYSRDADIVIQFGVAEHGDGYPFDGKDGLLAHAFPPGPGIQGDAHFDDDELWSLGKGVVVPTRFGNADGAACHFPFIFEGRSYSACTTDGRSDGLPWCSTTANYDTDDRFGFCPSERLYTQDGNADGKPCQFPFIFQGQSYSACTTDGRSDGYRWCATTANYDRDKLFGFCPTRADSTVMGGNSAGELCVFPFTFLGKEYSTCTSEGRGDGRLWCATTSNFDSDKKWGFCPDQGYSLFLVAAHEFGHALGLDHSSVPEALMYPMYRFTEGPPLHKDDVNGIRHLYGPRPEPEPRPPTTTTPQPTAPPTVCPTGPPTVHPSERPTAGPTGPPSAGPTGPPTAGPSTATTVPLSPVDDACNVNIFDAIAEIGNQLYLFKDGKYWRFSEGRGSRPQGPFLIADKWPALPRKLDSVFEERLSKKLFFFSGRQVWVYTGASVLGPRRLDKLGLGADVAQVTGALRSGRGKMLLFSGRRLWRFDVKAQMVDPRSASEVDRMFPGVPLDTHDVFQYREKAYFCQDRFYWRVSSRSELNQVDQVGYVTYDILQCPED
In the case of `CCOCCOCCOCC`, the AC50 was 15.4 µM (active).
On the same count and under the same terms, as for `C=C(C#N)C(=O)OCC`, the figure is 8.63 µM (active).
As for `c1ccc(Oc2ccccc2)cc1`, the outcome was inactive.
Take `NC(=S)NNC(N)=S`: the AC50 is 3.45 µM (active).
The same measure, in the same setting: in the case of `CCC(C)=O` it was 6.96 µM (active).
Regarding `C=CCCCCCCCCCC`, the compound was called inactive.
Turning to `CC(C)CC(C)CC(O)CC(C)C` (stereo not given), the AC50 was 5.13 µM (active).
On the same count and under the same terms, in the case of `C=C(C)C(=O)OCC(CC)(COC(=O)C(=C)C)COC(=O)C(=C)C` it was 0.749 µM (active); in that of `CC(C)(N=C=O)c1cccc(C(C)(C)N=C=O)c1`, 0.933 µM (active).
On the same count and under the same terms, as for `c1ccc2[nH]cnc2c1`, the figure is 7.49 µM (active).
